Test results taken from PubChem BioAssay (NCI).
About 79,000 compounds went through this panel and 15% of them were active in at least one assay; those are over-represented in the sample as a whole. Activity calls are given as the source filed them. Rule as the data show it: active = growth inhibition above about 70%; inactive = the rest.

Key:
[1] = NCI Yeast Anticancer Drug Screen. Data for the rad50 strain (AID 155);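 also: 0% = growth of vehicle-only cultures of the same strain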; conditions: S. cerevisiae rad50 strain growth inhibition, stronger effect = higher value
Method in brief: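 Cells are treated with compound, grown, and their growth is then scored against vehicle-only cultures of the same repair-deficient yeast strain.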

[2] = NCI Yeast Anticancer Drug Screen. Data for the mec2-1 strain (AID 157); conditions: S. cerevisiae mec2-1 strain, stronger effect = higher value
Method in brief: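 Compounds were applied to mec2-1 yeast cells. Their growth was then compared with that of vehicle-treated cultures to give growth inhibition.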

[3] = NCI Yeast Anticancer Drug Screen. Data for the sgs1 mgt1 strain (AID 161);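 also: 0% = growth of cultures given vehicle only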; conditions: S. cerevisiae sgs1 mgt1 strain, stronger effect = higher value
Method in brief: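 Percent growth inhibition was derived by comparing compound-exposed mutant yeast with vehicle-exposed cultures. The strain carries alterations in DNA damage repair.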

[4] = NCI Yeast Anticancer Drug Screen. Data for the cln2 rad14 strain (AID 165);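 also: 0% = growth equal to vehicle treated cultures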; conditions: S. cerevisiae cln2 rad14 strain, stronger effect = higher value
Method in brief: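 Strain: cln2 rad14 yeast, altered in cell cycle control and DNA damage repair. Read-out: growth inhibition vs vehicle.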

[5] = NCI Yeast Anticancer Drug Screen. Data for the bub3 strain (AID 167); conditions: S. cerevisiae bub3 mutant strain, stronger effect = higher value
Method in brief: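 Part of a panel of yeast mutants defective in DNA damage repair or cell cycle regulation. Each strain is grown with compound, and inhibition is calculated relative to solvent-treated cultures.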

[6] = NCI Yeast Anticancer Drug Screen. Data for the mlh1 rad18 strain (AID 175); conditions: S. cerevisiae mlh1 rad18 strain growth inhibition, stronger effect = higher value
Method in brief: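 A repair-deficient yeast strain is exposed to test compound, and growth is scored relative to vehicle-treated controls.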

[7] = at 5.0 µM (retest, dose inferred, filed as 0.5)
[8] = at 50.0 µM (retest, dose inferred, filed as 5.0)

Measured: growth inhibition

O=[N+]([O-])c1cc(Cc2cc([N+](=O)[O-])c3cccnc3c2O)c(O)c2ncccc12
inactive: [4]; [7] 65%
active: [1]; [7] 96% | [1]; [8] 98% | [1]; at 50.0 µM 98.3% | [2]; [7] 89% | [2]; [8] 98% | [2]; at 50.0 µM 97.2% | [3]; [7] 85% | [3]; [8] 98% | [3]; at 50.0 µM 98.4% | [4]; [8] 97% | [4]; at 50.0 µM 93.5% | [5]; [7] 73% | [5]; [8] 98% | [5]; at 50.0 µM 97.4% | [6]; [7] 90% | [6]; [8] 97% | [6]; at 50.0 µM 97.8%

CCC(CC)=NNc1ccc([N+](=O)[O-])cc1
inactive: [1]; [7] 7% | [2]; [7] 15% | [3]; [7] 8% | [4]; [7] 10% | [5]; [7] 4% | [5]; [8] 42% | [6]; [7] 11%
active: [1]; [8] 96% | [1]; at 50.0 µM 98.4% | [2]; [8] 95% | [2]; at 50.0 µM 97.7% | [3]; [8] 97% | [3]; at 50.0 µM 97.8% | [4]; [8] 94% | [4]; at 50.0 µM 95.3% | [5]; at 50.0 µM 97.9% | [6]; [8] 97% | [6]; at 50.0 µM 97.2%

Cc1cn(C2CC(Br)C(COC(c3ccccc3)(c3ccccc3)c3ccccc3)O2)c(=O)[nH]c1=O (stereo not given)
active: [1]; [8] 97% | [1]; at 50.0 µM 97.6% | [2]; [8] 99% | [2]; at 50.0 µM 98.3% | [3]; at 50.0 µM 98.2% | [4]; [8] 97% | [4]; at 50.0 µM 96.8% | [5]; [8] 99% | [5]; at 50.0 µM 96.2% | [6]; [8] 98% | [6]; at 50.0 µM 97.9%
inactive: [1]; [7] 10% | [2]; [7] 6% | [3]; [7] 8% | [3]; [8] 33% | [4]; [7] 2% | [5]; [7] 6% | [6]; [7] 8%

C/C(=N/NC(N)=O)c1ccc(Cl)s1
inactive: [1]; [7] 0% | [1]; [8] -1% | [1]; at 50.0 µM 12.9% | [2]; [7] 23% | [2]; [8] -3% | [2]; at 50.0 µM 5% | [3]; [7] -1% | [3]; [8] 0% | [3]; at 50.0 µM -4.35% | [4]; [7] -8% | [4]; [8] -3% | [4]; at 50.0 µM 52.9% | [5]; [7] -2% | [5]; [8] -7% | [5]; at 50.0 µM 9.4% | [6]; [7] -5% | [6]; [8] -1% | [6]; at 50.0 µM 1.6%

CCCCCCC(/C=C/c1c(Cl)cccc1Cl)=N\O
inactive: [1]; [7] -4% | [1]; [8] 24% | [2]; [7] -4% | [2]; [8] 46% | [3]; [7] -6% | [3]; [8] 67% | [4]; [7] -1% | [4]; [8] 12% | [4]; at 50.0 µM 69.1% | [5]; [7] -4% | [5]; [8] 53% | [6]; [7] -10% | [6]; [8] 56%
active: [1]; at 50.0 µM 83.4% | [2]; at 50.0 µM 91.7% | [3]; at 50.0 µM 91.3% | [5]; at 50.0 µM 92.8% | [6]; at 50.0 µM 94.2%

O=C(N/N=C/c1cc(Br)ccc1O)c1ccccc1
inactive: [1]; [7] 59% | [1]; [8] 61% | [1]; at 50.0 µM -23.9% | [2]; [7] 32% | [2]; [8] 53% | [2]; at 50.0 µM -18.9% | [3]; [7] 64% | [3]; at 50.0 µM 5.65% | [4]; [7] 21% | [4]; [8] 25% | [4]; at 50.0 µM -33.9% | [5]; at 50.0 µM -12.6% | [6]; at 50.0 µM -6.75%
active: [3]; [8] 82% | [5]; [7] 79% | [5]; [8] 89% | [6]; [7] 92% | [6]; [8] 90%

CCOC(=O)C1(C#N)C(=O)CSC1=Nc1ccccc1Cl (stereo not given)
inactive: [1]; [7] -7% | [1]; [8] -14% | [1]; at 50.0 µM -5.95% | [2]; [7] -16% | [2]; [8] -11% | [2]; at 50.0 µM -8.75% | [3]; [7] -4% | [3]; [8] -2% | [3]; at 50.0 µM 25% | [4]; [7] 13% | [4]; [8] 17% | [4]; at 50.0 µM -9.95% | [5]; [7] -14% | [5]; [8] -10% | [5]; at 50.0 µM 18.4% | [6]; [7] -33% | [6]; [8] -54% | [6]; at 50.0 µM -3.4%

O=C(O)c1ccc(Br)cc1C(=O)c1ccccc1
inactive: [1]; [7] -18% | [1]; [8] -15% | [1]; at 50.0 µM 1.15% | [2]; [7] -19% | [2]; [8] 10% | [2]; at 50.0 µM 9.45% | [3]; [7] -2% | [3]; [8] 1% | [3]; at 50.0 µM -3.3% | [4]; [7] 31% | [4]; [8] -38% | [4]; at 50.0 µM 11.8% | [5]; [7] 8% | [5]; [8] -18% | [5]; at 50.0 µM 6.35% | [6]; [7] -11% | [6]; [8] 6% | [6]; at 50.0 µM -20.4%

NC(=O)N/N=C/C(O)C(O)C(O)C(O)CO (stereo not given)
inactive: [1]; [7] 0% | [1]; [8] 44% | [2]; [7] -4% | [2]; [8] 1% | [2]; at 50.0 µM 59.9% | [3]; [7] -1% | [3]; [8] 16% | [3]; at 50.0 µM 35.5% | [4]; [7] 0% | [4]; [8] 26% | [4]; at 50.0 µM 6.55% | [5]; [7] -5% | [5]; [8] 7% | [5]; at 50.0 µM 36.1% | [6]; [7] -4% | [6]; [8] 20% | [6]; at 50.0 µM 19.7%
active: [1]; at 50.0 µM 77.1%

CC(C)C1=CC23CCC4C(C)(C(=O)O)CCCC4(C)C2CC1CC3C#N (stereo not given)
inactive: [1]; [7] 19% | [1]; [8] 56% | [2]; [7] 18% | [2]; [8] 34% | [3]; [7] 12% | [3]; [8] 42% | [4]; [7] 3% | [4]; [8] 57% | [5]; [7] -1% | [5]; [8] 49% | [6]; [7] 13% | [6]; [8] 39%
active: [1]; at 50.0 µM 98% | [2]; at 50.0 µM 98.5% | [3]; at 50.0 µM 98.5% | [4]; at 50.0 µM 97.1% | [5]; at 50.0 µM 98.5% | [6]; at 50.0 µM 98.2%
